First the molecules themselves.
B1: PhoQ; a variant is named by its letters at X, in order, P23837 (parent)
chain: MKKLLRLFFPLSLRVRFLLATAAVVLVLSLAYGMVALIGYSVSFDKTTFRLLRGESNLFYTLAKWENNKLHVELPENIDKQSPTMTLIYDENGQLLWAQRDVPWLMKMIQPDWLKSNGFHEIEADVNDTSLLLSGDHSIQQQLQEVREDDDDAEMTHSVAVNVYPATSRMPKLTIVVVDTIPVELKSSYMVWSWFIYVLSANLLLVIPLLWVAAWWSLRPIEALAKEVRELEEHNRELLNPATTRELTSLVRNLNRLLKSERERYDKYRTTLTDLTHSLKTPLXXLQXXLRSLRSEKMSVSDAEPVMLEQISRISQQIGYYLHRASMRGGTLLSRELHPVAPLLDNLTSALNKVYQRKGVNISLDISPEISFVGEQNDFVEVMGNVLDNACKYCLEFVEISARQTDEHLYIVVEDDGPGIPLSKREVIFDRGQRVDTLRPGQGVGLAVAREITEQYEGKIVAGESMLGGARMEVIFGRQHSAPKDE

The full ranking holds about 140,000 sequences; the median of “enrichment ratio after two sorts for PhoP signalling” is about 0, and the highest 2% start at about 11. Shown is part of a subset that was picked to be rich in the highest values.

Consider 157 variants from a collection of fitness landscapes (doi:10.1126/science.1257360).

This assay covers variants of B1. Description: enrichment ratio after two sorts for PhoP signalling (ratio (wild type AVST 3.29)); higher = more functional. The following applies: with PhoP (E. coli).
WCCW: the enrichment ratio was at most 0.25.
Turning to KCYN, the enrichment ratio was at most 0.25.
Then MLYN, with 1.73.
In the case of MCYN, the enrichment ratio worked out at 11.3.
Regarding MLYM, the enrichment ratio came out at 8.36.
Consider MCYM, for which the enrichment ratio was 14.1.
Consider KCYM, for which the enrichment ratio is at most 0.25.
QGPI: the enrichment ratio was at most 0.25.
As to VQSP, the enrichment ratio is at most 0.25.
With FRQT, the enrichment ratio was at most 0.25.
As to YETN, the enrichment ratio was at most 0.25.
ACSM: the enrichment ratio came out at 13.2.
As for ACSF, the enrichment ratio is 13.3.
With ACGR, the enrichment ratio is at most 0.25.
The result for ACSK reads 4.64; that for GKCK, at most 0.25.
Then TDGP, with at most 0.25.
For the variant RGGM, the enrichment ratio is at most 0.25.
As for NMRS, the enrichment ratio was at most 0.25.
Consider NMSA, for which the enrichment ratio is at most 0.25.
As for HPHS, the enrichment ratio is at most 0.25.
As for KMQE, the enrichment ratio was at most 0.25.
TIQC: the enrichment ratio is 0.791.
With LAQE, the enrichment ratio is at most 0.25.
Then YTQE, with at most 0.25; and PTQE, with at most 0.25; and TQQE, with 44.9.
Turning to TKQE, the enrichment ratio amounted to 16.5.
Take RNQE: the enrichment ratio was at most 0.25.
In the case of AIQE, the enrichment ratio was at most 0.25.
The result for TGQE reads 24.5; that for TIQE, 15.1.
GGQE: the enrichment ratio was at most 0.25.
As to YCTL, the enrichment ratio came out at 0.295.
Then YAID, with at most 0.25; and WAIW, with at most 0.25.
The result for TIAS reads 11.1; that for HPPD, at most 0.25; that for HRCR, at most 0.25.
Then RAAD, with at most 0.25; and GWLP, with at most 0.25; and FRVC, with at most 0.25.
Take KSQE: the enrichment ratio was at most 0.25.
Consider SLQE, for which the enrichment ratio is at most 0.25.
Then KAQE, with at most 0.25; and SQQE, with at most 0.25; and SNQE, with 18.7.
Then TLQE, with 11.7.
As for RSER, the enrichment ratio is at most 0.25.
Regarding WLMW, the enrichment ratio was at most 0.25.
On to YVFS, for which the enrichment ratio was at most 0.25.
With GCFM, the enrichment ratio was at most 0.25.
For EFLK, the enrichment ratio was at most 0.25.
Then TFLG, with 11.8.
The result for TFTG reads 13.3; that for TFFG, at most 0.25.
Then PFLG, with at most 0.25; and TFAG, with 2.03.
With WILG, the enrichment ratio was at most 0.25.
As to VSRM, the enrichment ratio was at most 0.25.
In the case of TEYG, the enrichment ratio worked out at 1.95.
With TAFP, the enrichment ratio came out at 0.47.
Take LQQQ: the enrichment ratio is at most 0.25.
The result for TAQQ reads 32.8; that for NAGI, at most 0.25.
On to TAGI, for which the enrichment ratio worked out at 13.1.
The result for KAGI reads at most 0.25; that for YTNC, at most 0.25.
SRQY: the enrichment ratio is at most 0.25.
For TTNY, the enrichment ratio stood at 25.4.
With STNY, the enrichment ratio was 14.2.
The result for SQFA reads at most 0.25; that for TTNS, 3.5; that for TTYY, 2.55.
YTNY: the enrichment ratio was at most 0.25.
For the variant HVQK, the enrichment ratio is at most 0.25.
Consider PLIG, for which the enrichment ratio is at most 0.25.
On to VDHE, for which the enrichment ratio is at most 0.25.
The result for TMTF reads 11.5.
Consider TMGF, for which the enrichment ratio amounted to 13.3.
Regarding THGF, the enrichment ratio was 8.21.
Then NVTF, with at most 0.25; and KCGF, with at most 0.25.
For the variant VHGF, the enrichment ratio is at most 0.25.
Take AIGF: the enrichment ratio came out at 11.6.
Turning to TMHF, the enrichment ratio amounted to 1.51.
The result for WITF reads at most 0.25; that for AHGF, at most 0.25.
Consider TGGF, for which the enrichment ratio was 15.
Regarding CFGF, the enrichment ratio was at most 0.25.
As to WAVD, the enrichment ratio is at most 0.25.
For HSRC, the enrichment ratio is at most 0.25.
Turning to RGHS, the enrichment ratio was at most 0.25.
Consider VKVV, for which the enrichment ratio is at most 0.25.
Regarding MFSR, the enrichment ratio was at most 0.25.
With LVPR, the enrichment ratio is at most 0.25.
Then GRNL, with at most 0.25; and YHIC, with at most 0.25.
For PQKS, the enrichment ratio is at most 0.25.
Turning to SIVS, the enrichment ratio amounted to 4.88.
As for TNGF, the enrichment ratio is 15.9.
Turning to EIGF, the enrichment ratio was found to be 17.3.
On to EYGF, for which the enrichment ratio was at most 0.25.
In the case of EEGF, the enrichment ratio is at most 0.25.
Take MNGF: the enrichment ratio came out at 3.05.
With NVGF, the enrichment ratio was at most 0.25.
For the variant TVGF, the enrichment ratio turned out to be 18.5.
Regarding TVHF, the enrichment ratio is at most 0.25.
Then TLGF, with 12.8; and TNHF, with at most 0.25.
With SLGF, the enrichment ratio turned out to be 10.1.
The result for PLGF reads at most 0.25; that for EVNL, at most 0.25; that for TCLE, at most 0.25.
As to KQLE, the enrichment ratio was at most 0.25.
With DCCE, the enrichment ratio was at most 0.25.
On to THTS, for which the enrichment ratio amounted to 1.63.
With SNKW, the enrichment ratio was at most 0.25.
As for SQFG, the enrichment ratio was at most 0.25.
TNGI: the enrichment ratio stood at 15.2.
On to TNNL, for which the enrichment ratio amounted to 0.757.
As to TNGL, the enrichment ratio came out at 12.6.
Regarding TLQF, the enrichment ratio is 15.7.
For the variant TNGD, the enrichment ratio was at most 0.25.
Take TLHF: the enrichment ratio is at most 0.25.
Take MNGI: the enrichment ratio came to 5.05.
Turning to KAQF, the enrichment ratio is at most 0.25.
The result for MNGL reads 9.61; that for DQWL, at most 0.25.
LLTH: the enrichment ratio was at most 0.25.
For CFSY, the enrichment ratio was at most 0.25.
Consider QPRN, for which the enrichment ratio is at most 0.25.
With FNQY, the enrichment ratio is at most 0.25.
With DTFM, the enrichment ratio is at most 0.25.
LQVE: the enrichment ratio was at most 0.25.
NMMI: the enrichment ratio was at most 0.25.
As for AMMS, the enrichment ratio is 1.12.
For AMMV, the enrichment ratio was 21.8.
As to AIMQ, the enrichment ratio is at most 0.25.
The result for AMPV reads at most 0.25.
On to AMMD, for which the enrichment ratio was at most 0.25.
On to ADMQ, for which the enrichment ratio is at most 0.25.
AMMI: the enrichment ratio was 15.
With AMMQ, the enrichment ratio worked out at 13.1.
For GMVM, the enrichment ratio came to 3.22.
On to SNKV, for which the enrichment ratio was at most 0.25.
Then QQCV, with at most 0.25; and HHKS, with at most 0.25.
Consider ISVD, for which the enrichment ratio was at most 0.25.
Turning to AFGA, the enrichment ratio is at most 0.25.
The result for NYGC reads at most 0.25; that for WHYL, at most 0.25.
With QPGY, the enrichment ratio is at most 0.25.
Turning to QGGY, the enrichment ratio was 14.3.
As to FFWY, the enrichment ratio was at most 0.25.
As for QGPY, the enrichment ratio is at most 0.25.
Take FFGY: the enrichment ratio is at most 0.25.
